Measurements reported in the supplement of paper PMC12669032.

Experiments:
Test in all cases: growth AUC relative to DMSO control (median of replicates) (fraction); higher = more growth (less inhibition), active = hit call of the paper
Conditions in all cases: 20 µM; 24 h;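 active = AUC reduced over 20% with Padj below 0.05 in at least 2 of 3 replicates; inactive = otherwise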
Coprococcus comes = tested on: Coprococcus comes
How it was run: (§1)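 For each compound at 20 µM (1% DMSO), gut bacterial monocultures seeded at OD600 0.05 grew anaerobically in mGAM at 37 °C in round-bottom 96-well plates. Hourly OD600 readings over 24 h gave growth curves whose minimum OD was set to 0. Area under these curves was normalised to the plate median of solvent-only wells, or to row and column medians on the industrial chemical plate. Values are medians of three biological replicates grown on separate days.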

Escherichia coli ED1a = tested on: Escherichia coli ED1a
How it was run: as §1

Escherichia coli IAI1 = tested on: Escherichia coli IAI1
How it was run: as §1

Eubacterium rectale = tested on: Eubacterium rectale
How it was run: as §1

[1] = tested on: Fusobacterium nucleatum subsp. animalis
How it was run: as §1

Lactobacillus gasseri = tested on: Lactobacillus gasseri
How it was run: as §1

Lactobacillus paracasei = tested on: Lactobacillus paracasei
How it was run: as §1

Odoribacter splanchnicus = tested on: Odoribacter splanchnicus
How it was run: as §1

[2] = tested on: Parabacteroides distasonis
How it was run: as §1

Parabacteroides merdae = tested on: Parabacteroides merdae
How it was run: as §1

Roseburia intestinalis = tested on: Roseburia intestinalis
How it was run: as §1

Streptococcus salivarius = tested on: Streptococcus salivarius
How it was run: as §1

Measured: growth AUC

O=S(=O)(Oc1ccc(Cl)cc1)c1ccc(Cl)cc1
active: [2] 0.761
inactive: Coprococcus comes 1.01 | Escherichia coli ED1a 0.971 | Escherichia coli IAI1 1 | Eubacterium rectale 1.08 | [1] 1.09 | Lactobacillus gasseri 0.84 | Lactobacillus paracasei 0.926 | Odoribacter splanchnicus 0.983 | Parabacteroides merdae 0.945 | Roseburia intestinalis 0.948 | Streptococcus salivarius 0.983

COc1cc(OC)nc(Oc2cccc(Oc3nc(OC)cc(OC)n3)c2C(=O)[O-])n1.[Na+]
inactive: Coprococcus comes 0.98 | Escherichia coli ED1a 0.989 | Escherichia coli IAI1 0.979 | Eubacterium rectale 1.01 | [1] 1.04 | Lactobacillus gasseri 0.958 | Lactobacillus paracasei 0.982 | Odoribacter splanchnicus 1.01 | [2] 0.994 | Parabacteroides merdae 1.01 | Roseburia intestinalis 1.06 | Streptococcus salivarius 1.01

CC1(C)CN=C(NN=C(/C=C/c2ccc(C(F)(F)F)cc2)/C=C/c2ccc(C(F)(F)F)cc2)NC1
inactive: Coprococcus comes 1 | Escherichia coli ED1a 0.992 | Escherichia coli IAI1 1.04 | Eubacterium rectale 1.04 | [1] 1.06 | Lactobacillus gasseri 0.935 | Lactobacillus paracasei 0.903 | Odoribacter splanchnicus 1.04 | [2] 1.06 | Parabacteroides merdae 0.989 | Streptococcus salivarius 1.1
active: Roseburia intestinalis 0.391

CCC(C)c1cc([N+](=O)[O-])cc([N+](=O)[O-])c1O (stereo not drawn)
inactive: Coprococcus comes 0.884 | Escherichia coli ED1a 0.935 | Escherichia coli IAI1 0.924 | Eubacterium rectale 0.939 | [1] 0.737 | Lactobacillus gasseri 0.959 | Lactobacillus paracasei 0.925 | [2] 0.841 | Parabacteroides merdae 0.929 | Roseburia intestinalis 0.887 | Streptococcus salivarius 0.938
active: Odoribacter splanchnicus 0.799

CCCCN(CC)c1c([N+](=O)[O-])cc(C(F)(F)F)cc1[N+](=O)[O-]
inactive: Coprococcus comes 1.03 | Escherichia coli ED1a 0.994 | Escherichia coli IAI1 1 | Eubacterium rectale 0.864 | [1] 1.04 | Lactobacillus gasseri 1 | Lactobacillus paracasei 1.03 | Odoribacter splanchnicus 1.05 | [2] 1.06 | Parabacteroides merdae 1 | Roseburia intestinalis 1.04 | Streptococcus salivarius 1.03

N#Cc1nn(-c2c(Cl)cc(C(F)(F)F)cc2Cl)c(N)c1C(F)(F)F
active: [2] 0.791 | Roseburia intestinalis 0.698 | Streptococcus salivarius 0.539
inactive: Coprococcus comes 0.885 | Escherichia coli ED1a 0.986 | Escherichia coli IAI1 0.978 | Eubacterium rectale 1.01 | [1] 0.842 | Lactobacillus gasseri 0.801 | Lactobacillus paracasei 0.927 | Odoribacter splanchnicus 0.696 | Parabacteroides merdae 0.834

COP(=O)(OC)SCn1c(=O)oc2cc(Cl)cnc21
inactive: Coprococcus comes 1.11 | Escherichia coli ED1a 1.01 | Escherichia coli IAI1 1 | Eubacterium rectale 0.986 | [1] 0.983 | Lactobacillus gasseri 1.08 | Lactobacillus paracasei 1.05 | Odoribacter splanchnicus 1 | [2] 1.08 | Parabacteroides merdae 1 | Roseburia intestinalis 1.06 | Streptococcus salivarius 0.978

CCO/N=C(\CC)C1=C(O)CC(c2c(C)cc(C)cc2C)CC1=O (stereo not drawn)
inactive: Coprococcus comes 1 | Escherichia coli ED1a 0.992 | Escherichia coli IAI1 0.978 | Eubacterium rectale 1.07 | [1] 1.05 | Lactobacillus gasseri 0.875 | Lactobacillus paracasei 0.969 | Odoribacter splanchnicus 1.07 | [2] 0.995 | Parabacteroides merdae 0.909 | Roseburia intestinalis 0.945 | Streptococcus salivarius 0.967

CCOP(=O)(OCC)O/C(=C\Cl)c1ccc(Cl)cc1Cl
active: [2] 0.725
inactive: Coprococcus comes 0.994 | Escherichia coli ED1a 0.984 | Escherichia coli IAI1 1.01 | Eubacterium rectale 0.899 | [1] 0.987 | Lactobacillus gasseri 1.06 | Lactobacillus paracasei 1.02 | Odoribacter splanchnicus 0.972 | Parabacteroides merdae 0.945 | Roseburia intestinalis 1.06 | Streptococcus salivarius 0.982

CCOP(=S)(OCC)Oc1nc(Cl)n(C(C)C)n1
inactive: Coprococcus comes 0.986 | Escherichia coli ED1a 1 | Escherichia coli IAI1 0.999 | Eubacterium rectale 0.886 | [1] 1.16 | Lactobacillus gasseri 0.952 | Lactobacillus paracasei 0.954 | Odoribacter splanchnicus 0.991 | [2] 0.917 | Parabacteroides merdae 0.974 | Roseburia intestinalis 1.02 | Streptococcus salivarius 1

Cc1cccc2sc3nncn3c12
inactive: Coprococcus comes 0.98 | Escherichia coli ED1a 0.987 | Escherichia coli IAI1 0.977 | Eubacterium rectale 0.939 | [1] 0.988 | Lactobacillus gasseri 1.05 | Lactobacillus paracasei 0.957 | Odoribacter splanchnicus 1.03 | [2] 0.991 | Parabacteroides merdae 1 | Roseburia intestinalis 0.976 | Streptococcus salivarius 1.02

O=C(O)CCl
inactive: Coprococcus comes 0.98 | Escherichia coli ED1a 0.995 | Escherichia coli IAI1 0.984 | Eubacterium rectale 0.974 | [1] 0.929 | Lactobacillus gasseri 1.03 | Lactobacillus paracasei 1.03 | Odoribacter splanchnicus 0.986 | [2] 0.949 | Parabacteroides merdae 1.02 | Roseburia intestinalis 0.962 | Streptococcus salivarius 0.979

COCC(C)N(C(=O)CCl)c1c(C)csc1C (stereo not drawn)
active: [2] 0.683
inactive: Coprococcus comes 1.02 | Escherichia coli ED1a 0.976 | Escherichia coli IAI1 0.993 | Eubacterium rectale 1.16 | [1] 0.825 | Lactobacillus gasseri 0.806 | Lactobacillus paracasei 1.01 | Odoribacter splanchnicus 0.822 | Parabacteroides merdae 1 | Roseburia intestinalis 0.988 | Streptococcus salivarius 0.868

CC(Cl)(Cl)C(=O)O
inactive: Coprococcus comes 0.998 | Escherichia coli ED1a 1.02 | Escherichia coli IAI1 0.98 | Eubacterium rectale 0.996 | [1] 1.02 | Lactobacillus gasseri 1.05 | Lactobacillus paracasei 0.977 | Odoribacter splanchnicus 0.969 | [2] 1.02 | Parabacteroides merdae 0.961 | Roseburia intestinalis 1.01 | Streptococcus salivarius 1.01

N#Cc1cc(Br)c(O)c(Br)c1
inactive: Coprococcus comes 0.996 | Escherichia coli ED1a 0.907 | Eubacterium rectale 1.28 | [1] 0.864 | Lactobacillus gasseri 0.903 | Lactobacillus paracasei 0.988 | Odoribacter splanchnicus 1.1 | [2] 0.915 | Parabacteroides merdae 0.94 | Roseburia intestinalis 0.953 | Streptococcus salivarius 0.959
active: Escherichia coli IAI1 0.773

C[N+](C)(C)CCCl.[Cl-]
inactive: Coprococcus comes 1.05 | Escherichia coli ED1a 1.02 | Escherichia coli IAI1 1.03 | Eubacterium rectale 1.04 | [1] 1.11 | Lactobacillus gasseri 0.944 | Lactobacillus paracasei 1.05 | Odoribacter splanchnicus 1.01 | [2] 1.06 | Parabacteroides merdae 1.03 | Roseburia intestinalis 0.994 | Streptococcus salivarius 1.03

O=C1C2CC=CCC2C(=O)N1SC(Cl)(Cl)Cl (stereo not drawn)
inactive: Coprococcus comes 1.03 | Escherichia coli ED1a 1.02 | Escherichia coli IAI1 1.02 | Eubacterium rectale 1.1 | [1] 1.1 | Lactobacillus gasseri 1.06 | Lactobacillus paracasei 1.01 | Odoribacter splanchnicus 0.999 | [2] 1.07 | Parabacteroides merdae 1.02 | Roseburia intestinalis 1.01 | Streptococcus salivarius 1.05

CCc1cccc(C)c1N(C(=O)CCl)[C@@H](C)COC
inactive: Coprococcus comes 0.976 | Escherichia coli ED1a 0.981 | Escherichia coli IAI1 1.01 | Eubacterium rectale 1.06 | [1] 1.15 | Lactobacillus gasseri 0.944 | Lactobacillus paracasei 1.01 | Odoribacter splanchnicus 1.02 | [2] 1.01 | Parabacteroides merdae 0.938 | Roseburia intestinalis 1.03 | Streptococcus salivarius 1.02

CC(C)(C)C(=O)C(Oc1ccc(Cl)cc1)n1cncn1 (stereo not drawn)
inactive: Coprococcus comes 1.03 | Escherichia coli ED1a 1.02 | Escherichia coli IAI1 1.02 | Eubacterium rectale 1.05 | [1] 0.974 | Lactobacillus gasseri 1.05 | Lactobacillus paracasei 1.02 | Odoribacter splanchnicus 1.04 | [2] 1.03 | Parabacteroides merdae 0.985 | Roseburia intestinalis 1.03 | Streptococcus salivarius 1.01

Cc1cc(Cl)ccc1O
inactive: Coprococcus comes 0.989 | Escherichia coli ED1a 1 | Escherichia coli IAI1 1.02 | Eubacterium rectale 1.02 | [1] 1.07 | Lactobacillus gasseri 0.979 | Lactobacillus paracasei 0.873 | Odoribacter splanchnicus 1.07 | [2] 1.02 | Parabacteroides merdae 1.04 | Roseburia intestinalis 1.01 | Streptococcus salivarius 1.04

CC[C@H]1CCCC(O[C@H]2CC[C@H](N(C)C)[C@@H](C)O2)[C@@H](C)C(=O)C2=C[C@@H]3[C@@H](C=C(C)[C@@H]4C[C@@H](O[C@@H]5O[C@@H](C)[C@H](OC)[C@@H](OC)[C@H]5OC)C[C@@H]34)[C@@H]2CC(=O)O1.CC[C@H]1CCCC(O[C@H]2CC[C@H](N(C)C)[C@@H](C)O2)[C@@H](C)C(=O)C2=C[C@@H]3[C@@H](C=C[C@@H]4C[C@@H](O[C@@H]5O[C@@H](C)[C@H](OC)[C@@H](OC)[C@H]5OC)C[C@@H]34)[C@@H]2CC(=O)O1 (stereo partly drawn)
inactive: Coprococcus comes 0.973 | Escherichia coli ED1a 0.963 | Escherichia coli IAI1 0.966 | Eubacterium rectale 0.985 | [1] 0.995 | Lactobacillus gasseri 0.879 | Lactobacillus paracasei 0.902 | Odoribacter splanchnicus 1.04 | [2] 1.01 | Parabacteroides merdae 0.925 | Roseburia intestinalis 1.03 | Streptococcus salivarius 0.972

CN(C)S(=O)(=O)N(SC(F)(Cl)Cl)c1ccccc1
inactive: Coprococcus comes 1.04 | Escherichia coli ED1a 1.03 | Escherichia coli IAI1 1.01 | Eubacterium rectale 1.09 | [1] 1.06 | Lactobacillus gasseri 1.03 | Lactobacillus paracasei 1.07 | Odoribacter splanchnicus 1.04 | [2] 1.02 | Parabacteroides merdae 0.99 | Roseburia intestinalis 0.993 | Streptococcus salivarius 0.998

CCOC(=O)CCN(Cc1ccccc1)SN(C)C(=O)O/N=C(/C)SC
inactive: Coprococcus comes 0.985 | Escherichia coli ED1a 0.995 | Escherichia coli IAI1 0.988 | Eubacterium rectale 1.08 | [1] 0.837 | Lactobacillus gasseri 0.909 | Lactobacillus paracasei 1.02 | Odoribacter splanchnicus 1.08 | [2] 1.02 | Parabacteroides merdae 0.99 | Roseburia intestinalis 0.987 | Streptococcus salivarius 0.976

NCP(=O)(O)O
inactive: Coprococcus comes 1.02 | Escherichia coli ED1a 1.02 | Escherichia coli IAI1 1.04 | Eubacterium rectale 1.01 | [1] 0.965 | Lactobacillus gasseri 1.09 | Lactobacillus paracasei 1.02 | Odoribacter splanchnicus 1.02 | [2] 1.04 | Parabacteroides merdae 1.02 | Roseburia intestinalis 1.04 | Streptococcus salivarius 1.02
